Assay results published in PubChem BioAssay (NCATS).
Records with an inconclusive call do not appear. Unmarked numbers belong to inactive results. The source made the active and inactive calls. Calls follow the shape of the dose curve; as a rule, active = well fitted inhibition curve with a large enough effect; inconclusive = small, poorly fitted or top-dose-only effect; inactive = flat fitted curve, though single readings scatter.

Assay: qHTS for Inhibitors of Plasmodium falciparum (7G8) proliferation (AID 504316); also: nearly all actives have a fitted effect of over 65% in size; also: potency is read from the fitted curve at half-maximal effect;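 as to activity change, negative = inhibition: 0% = DMSO vehicle and -100% = 0.29 µM artemisinin full kill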
Settings: P. falciparum 7G8 in erythrocytes, SYBR Green DNA, 72 h; series mostly up to 6.7 µM; activity change, negative = inhibition: at the top concentration
Summary of the method: (§1)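 Parasite growth measured as SYBR Green DNA fluorescence (ex 485, em 535 nm) after overnight lysis following 72 h culture at 37 °C, 0.3% parasitemia, 2.5% hematocrit. Values normalized against DMSO and 0.29 uM artemisinin controls, with plate-stack correction.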

| Structure (SMILES) | activity change, negative = inhibition [%] | Potency |
| --- | --- | --- |
| COC(=O)C1=C(C(=O)OC)[C@@H]2N(C)c3ccc(OC)cc3[C@@]23C[C@@H](C(=O)OC)N(C(=O)c2ccc(Br)cc2)C3=N1 | -9.17 |  |
| COC/C=C/C1=CC2=CC(=O)C(C)(OC(=O)c3cnc4ccccc4n3)C(=O)C2=CN1c1cccc(C#N)c1 (stereo not drawn) | -1.57 |  |
| COC(=O)C1=C(C(=O)OC)[C@@H]2N(C)c3ccccc3[C@@]23C[C@@H](C(=O)OC)N(S(=O)(=O)c2ccc(Br)cc2)C3=N1 |  | 1690 nM (active) |
| CCCCC1=CC2=CC(=O)C(C)(OC(=O)CC)C(=O)C2=CN1Cc1ccco1 (stereo not drawn) | 2.22 |  |
| COC(=O)CCC(=O)OC1(C)C(=O)C2=CN(CC3CC3)C(c3ccc(OC)cc3)=CC2=C(Br)C1=O (stereo not drawn) | -2.23 |  |
| COC(=O)CCCC1=CC2=CC(=O)C(C)(OC(=O)c3cccs3)C(=O)C2=CN1CCCCO (stereo not drawn) |  | inactive |
| COC(=O)C1=C(C)N(Cc2ccccc2)C(=O)NC1c1ccco1 (stereo not drawn) | -2.04 |  |
| COC(=O)CCC(=O)OC1(C)C(=O)C2=CN(CC(C)C)C(c3ccc(OC)cc3)=CC2=C(Br)C1=O (stereo not drawn) | -5.97 |  |
| CCN1C(=O)N[C@@H](c2cccc(F)c2)C(C(=O)OC)=C1C | -0.222 |  |
| COC(=O)CCCC1=CC2=CC(=O)C(C)(OC(=O)c3cccs3)C(=O)C2=CN1Cc1ccc2c(c1)OCO2 (stereo not drawn) | -7.01 |  |
| COCCN1C(=O)N[C@@H](c2cccc(F)c2)C(C(C)=O)=C1C | 2.85 |  |
| CC(CCN1CCCc2nc(C)c(C)cc21)=NO[C@H](C)c1cn([C@@H]2COC[C@@H]2O)nn1 | -0.918 |  |
| COC(=O)CCC(=O)OC1(C)C(=O)C=C2C=C(C3CC3)N(CC(C)C)C=C2C1=O (stereo not drawn) |  | 1510 nM (active) |
| COC(=O)C1=C(C(=O)OC)[C@@H]2Nc3ccccc3[C@@]23C[C@@H](C(=O)OC)N(S(=O)(=O)c2ccc4c(c2)OCCN4C)C3=N1 |  | 1510 nM (active) |
| COC(=O)C1=C(C)N(Cc2ccccc2)C(=O)N[C@H]1c1cccs1 | 2.25 |  |
| COC/C=C/C1=CC2=CC(=O)C(C)(OC(=O)c3cnc4ccccc4n3)C(=O)C2=CN1CCCOC(C)C (stereo not drawn) | -0.859 |  |
| CC#CCN1c2ccccc2[C@]23C[C@@H](C(=O)OC)N=C2NC(C(=O)OC)=C(C(=O)OC)[C@H]13 | 0.0053 |  |
| COC(=O)CCCC1=CC2=CC(=O)C(C)(OC(=O)c3cccs3)C(=O)C2=CN1c1ccccc1 (stereo not drawn) |  | inactive |
| COC(=O)C1=C(C(=O)OC)[C@@H]2N(C)c3ccccc3[C@@]23C[C@@H](CO)N(C(=O)c2ccco2)C3=N1 | 0.608 |  |

Assay: qHTS for Inhibitors of Plasmodium falciparum (HB3) proliferation (AID 504318);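 also: 0% = DMSO vehicle and -100% = artemisinin control; nearly all actives have a fitted effect of over 60% in size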
Settings: P. falciparum HB3 in erythrocytes, SYBR Green DNA, 72 h; series mostly up to 7.21 µM; activity change, negative = inhibition: at the top concentration
Summary of the method: as §1

| Structure (SMILES) | activity change, negative = inhibition [%] | Potency |
| --- | --- | --- |
| CCN1C(=O)N[C@@H](c2ccco2)C(C(C)=O)=C1C | -0.405 |  |
| CCOC(=O)CN1C(=O)NC(c2cccc(C(F)(F)F)c2)C(C(C)=O)=C1C (stereo not drawn) | 3.63 |  |
| C[C@H]1Cc2c(-c3ccccc3)nc3c(c2CO1)CN(C(=O)C1CCCCC1)CC3 | -5.15 |  |
| COC(=O)C1=C(C(=O)OC)[C@@H]2N(C)c3ccc(OC)cc3[C@@]23C[C@@H](C(=O)OC)N(C(=O)c2ccc(Br)cc2)C3=N1 | -1.74 |  |
| CCCCC1=CC2=CC(=O)C(C)(OC(=O)CC)C(=O)C2=CN1Cc1ccco1 (stereo not drawn) | 2.05 |  |
| COC(=O)CCC(=O)OC1(C)C(=O)C2=CN(CC3CC3)C(c3ccc(OC)cc3)=CC2=C(Br)C1=O (stereo not drawn) | -9.49 |  |
| COC(=O)CCCC1=CC2=CC(=O)C(C)(OC(=O)c3cccs3)C(=O)C2=CN1CCCCO (stereo not drawn) |  | inactive |
| COC(=O)C1=C(C)N(Cc2ccccc2)C(=O)NC1c1ccco1 (stereo not drawn) | 2.48 |  |
| COC(=O)CCC(=O)OC1(C)C(=O)C2=CN(CC(C)C)C(c3ccc(OC)cc3)=CC2=C(Br)C1=O (stereo not drawn) | 1.21 |  |
| CCN1C(=O)N[C@@H](c2cccc(F)c2)C(C(=O)OC)=C1C | 2.57 |  |
| CC(CCN1CCCc2nc(C)c(C)cc21)=NO[C@H](C)c1cn([C@@H]2COC[C@@H]2O)nn1 | -10.1 |  |
| COC(=O)CCC(=O)OC1(C)C(=O)C=C2C=C(C3CC3)N(CC(C)C)C=C2C1=O (stereo not drawn) | -6.49 |  |
| CC#CCN1c2ccccc2[C@]23C[C@@H](C(=O)OC)N=C2NC(C(=O)OC)=C(C(=O)OC)[C@H]13 | 3.98 |  |
| COC(=O)C1=C(C(=O)OC)[C@@H]2N(C)c3ccccc3[C@@]23C[C@@H](CO)N(C(=O)c2ccco2)C3=N1 | -0.246 |  |
